Measurements taken from PubChem BioAssay AID1159580 (chemical genetic matrix, 2015).
Several values for one entry are separate records, joined by “and”; a condition that tells them apart may be missing. Equal values may be shown once. Out of some 5,500 compounds screened, about 2,000 (36%) were called active. About 18% were inconclusive and are not listed. Cut-off read from the data, not from the text of the source: active = normalized growth mostly below about 0.91 (no sharp cut-off); inconclusive = no clear call, values can overlap the other calls; inactive = mostly above about 0.92. This is one part of the list.

Assay: chemical genetic growth profiling, strain panel (AID 1159580);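 note: tested at 20 µM; growth read once vehicle control cultures reached saturation at 30 °C; 1 = growth at the plate median or of vehicle wells; lower values mean less growth of the strain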
Conditions: S. cerevisiae deletion strains, growth OD
[1] = locus YAL013W, strain DEP1, stronger effect = lower value

Measured: normalized growth

CC(=O)NCCc1ccc(O)c(O)c1
inactive: [1] 1.03 | locus YAL040C, strain CLN3, stronger effect = lower value 1.01 | locus YDR363W, strain ESC2, stronger effect = lower value 1.05 | locus YER002W, strain NOP16, stronger effect = lower value 1 | locus YJR075W, strain HOC1, stronger effect = lower value 1.02 | locus YNL128W, strain TEP1, stronger effect = lower value 0.999 | locus YNL153C, strain GIM3, stronger effect = lower value 0.986 | locus YNL175C, strain NOP13, stronger effect = lower value 1.01 | locus YNL197C, strain WHI3, stronger effect = lower value 1.01 | locus YNL224C, strain SQS1, stronger effect = lower value 0.998 | locus YOR083W, strain WHI5 (second series), stronger effect = lower value 1.02 | locus YPL241C, strain CIN2, stronger effect = lower value 1.01

CNC(C)[C@H](O)c1ccccc1 (stereo not given in full)
inactive: [1] 1 | locus YAL021C, strain ccr4, stronger effect = lower value 1.03 | locus YAL026C, strain drs2, stronger effect = lower value 1.01 | locus YAL030W, strain snc1, stronger effect = lower value 1.01 | locus YBL061C, strain skt5, stronger effect = lower value 1.02 | locus YBR009C, strain hhf1, stronger effect = lower value 0.977 | locus YBR021W, strain FUR4, stronger effect = lower value 1.07 | locus YBR023C, strain chs3, stronger effect = lower value 1.01 | locus YBR171W, strain sec66, stronger effect = lower value 0.993 | locus YBR229C, strain ROT2, stronger effect = lower value 1.01 | locus YBR231C, strain swc5, stronger effect = lower value 1.01 | locus YBR279W, strain paf1, stronger effect = lower value 1 | locus YCL011C, strain gbp2, stronger effect = lower value 1.01 | locus YCL016C, strain dcc1, stronger effect = lower value 1.04 | locus YCL029C, strain bik1, stronger effect = lower value 1 | locus YCL061C, strain MRC1, stronger effect = lower value 0.995 | locus YCL069W, strain vba3, stronger effect = lower value 0.986 | locus YCR088W, strain abp1, stronger effect = lower value 0.989 | locus YDL005C, strain med2, stronger effect = lower value 0.999 | locus YDL035C, strain GPR1, stronger effect = lower value 1.05 | locus YDL040C, strain nat1, stronger effect = lower value 1 | locus YDL074C, strain BRE1, stronger effect = lower value 1.02 | locus YDL101C, strain DUN1, stronger effect = lower value 1.01 | locus YDL134C, strain PPH21, stronger effect = lower value 1.04 | locus YDL185W, strain tfp1, stronger effect = lower value 0.991 | locus YDL192W, strain arf1, stronger effect = lower value 0.998 | locus YDR001C, strain nth1, stronger effect = lower value 0.996 | locus YDR069C, strain doa4, stronger effect = lower value 1.02 | locus YDR101C, strain arx1, stronger effect = lower value 1.02 | locus YDR137W, strain rgp1, stronger effect = lower value 1 | locus YDR159W, strain sac3, stronger effect = lower value 0.995 | locus YDR162C, strain NBP2, stronger effect = lower value 1.02 | locus YDR195W, strain ref2 1.01 | locus YDR297W, strain sur2, stronger effect = lower value 1.01 | locus YDR318W, strain mcm21, stronger effect = lower value 1 | locus YDR334W, strain swr1, stronger effect = lower value 0.983 | locus YDR335W, strain msn5, stronger effect = lower value 1.03 | locus YDR388W, stronger effect = lower value 0.995 | locus YDR392W, strain spt3, stronger effect = lower value 1.05 | locus YDR502C, strain sam2, stronger effect = lower value 0.997 | locus YEL003W, strain gim4, stronger effect = lower value 0.992 | locus YEL037C, strain rad23, stronger effect = lower value 0.986 | locus YEL061C, strain CIN8 (second series), stronger effect = lower value 0.993 | locus YEL061C, strain CIN8, stronger effect = lower value 1.02 | locus YER015W, strain faa2, stronger effect = lower value 1.01 | locus YER016W, strain bim1, stronger effect = lower value 1.03 | locus YER110C, stronger effect = lower value 0.986 | locus YER111C, strain swi4, stronger effect = lower value 1 | locus YER155C, strain BEM2 (second series), stronger effect = lower value 1.02 | locus YER155C, strain BEM2, stronger effect = lower value 1.01 | locus YER167W, strain BCK2, stronger effect = lower value 1.02 | locus YFR010W, strain ubp6, stronger effect = lower value 0.96 | locus YGL078C, strain dbp3, stronger effect = lower value 0.994 | locus YGL086W, strain mad1, stronger effect = lower value 1.01 | locus YGL167C, strain pmr1, stronger effect = lower value 1.01 | locus YGL173C, strain kem1, stronger effect = lower value 1.01 | locus YGL227W, strain vid30, stronger effect = lower value 0.994 | locus YGL240W, strain doc1, stronger effect = lower value 0.993 | locus YGL248W, strain PDE1, stronger effect = lower value 1.02 | locus YGL253W, strain hxk2, stronger effect = lower value 1.01 | locus YGR078C, strain PAC10, stronger effect = lower value 1.02 | locus YGR135W, strain pre9, stronger effect = lower value 0.986 | locus YGR229C, strain SMI1, stronger effect = lower value 1.02 | locus YGR252W, strain gcn5, stronger effect = lower value 0.98 | locus YHR013C, strain ard1, stronger effect = lower value 1.04 | locus YHR027C, strain rpn1, stronger effect = lower value 0.998 | locus YHR030C, strain SLT2, stronger effect = lower value 1.02 and 1.05 | locus YHR079C, strain IRE1 (second series), stronger effect = lower value 1 | locus YHR079C, strain IRE1, stronger effect = lower value 1.03 | locus YHR094C, strain hxt1, stronger effect = lower value 0.989 | locus YHR129C, strain ARP1, stronger effect = lower value 1.01 | locus YHR142W, strain chs7, stronger effect = lower value 1 | locus YHR200W, strain rpn10, stronger effect = lower value 0.999 | locus YIL066C, strain RNR3, stronger effect = lower value 1.03 | locus YIL073C, strain SPO22, stronger effect = lower value 0.991 | locus YIL125W, strain kgd1, stronger effect = lower value 1 | locus YIR030C, strain dcg1, stronger effect = lower value 1 | locus YJL092W, strain hpr5, stronger effect = lower value 1 | locus YJL095W, strain BCK1 (second series), stronger effect = lower value 1.01 | locus YJL095W, strain BCK1, stronger effect = lower value 1.01 and 1.06 | locus YJL115W, strain asf1, stronger effect = lower value 0.993 | locus YJL129C, strain trk1, stronger effect = lower value 1.01 | locus YJL134W, strain LCB3, stronger effect = lower value 1 | locus YJL154C, strain vps35, stronger effect = lower value 0.986 | locus YJL164C, strain tpk1, stronger effect = lower value 1.01 | locus YJL166W, strain qcr8, stronger effect = lower value 1.01 | locus YJL168C, strain set2, stronger effect = lower value 0.991 | locus YJL187C, strain SWE1 (second series), stronger effect = lower value 1.01 | locus YJL187C, strain SWE1, stronger effect = lower value 1.02 | locus YJR043C, strain POL32, stronger effect = lower value 1.04 | locus YJR066W, strain TOR1, stronger effect = lower value 0.972 | locus YKL009W, strain mrt4, stronger effect = lower value 0.992 | locus YKL068W, stronger effect = lower value 0.995 | locus YKL085W, strain MDH1 (second series), stronger effect = lower value 1.03 | locus YKL085W, strain MDH1, stronger effect = lower value 1.03 | locus YKL160W, strain elf1, stronger effect = lower value 1.05 | locus YKL190W, strain CNB1, stronger effect = lower value 1.01 | locus YKR001C, strain vps1, stronger effect = lower value 0.997 | locus YKR026C, strain gcn3, stronger effect = lower value 0.995 | locus YKR091W, strain srl3, stronger effect = lower value 1 | locus YLL001W, strain dnm1, stronger effect = lower value 1.02 | locus YLL026W, stronger effect = lower value 1.02 | locus YLL041C, strain sdh2, stronger effect = lower value 0.996 | locus YLR027C, strain aat2, stronger effect = lower value 1.02 | locus YLR039C, strain RIC1, stronger effect = lower value 0.978 | locus YLR058C, strain SHM2, stronger effect = lower value 1.01 | locus YLR102C, strain apc9, stronger effect = lower value 0.986 | locus YLR113W, strain HOG1, stronger effect = lower value 1.08 | locus YLR221C, strain rsa3, stronger effect = lower value 0.984 | locus YLR258W, strain gsy2, stronger effect = lower value 1.03 | locus YLR262C, strain YPT6 (second series), stronger effect = lower value 0.972 | locus YLR262C, strain YPT6, stronger effect = lower value 0.983 | locus YLR268W, strain sec22, stronger effect = lower value 0.993 | locus YLR320W, strain mms22, stronger effect = lower value 0.994 | locus YLR330W, strain CHS5, stronger effect = lower value 1.01 | locus YLR342W, strain FKS1 (second series), stronger effect = lower value 1.05 | locus YLR342W, strain FKS1, stronger effect = lower value 1.02 | locus YLR357W, strain rsc2, stronger effect = lower value 0.958 | locus YLR370C, strain arc18, stronger effect = lower value 1.03 | locus YLR371W, strain rom2, stronger effect = lower value 0.987 | locus YLR384C, strain iki3, stronger effect = lower value 0.995 | locus YLR418C, strain cdc73, stronger effect = lower value 1.01 | locus YML016C, strain PPZ1, stronger effect = lower value 1.01 | locus YML032C, strain rad52, stronger effect = lower value 1 | locus YML120C, strain ndi1, stronger effect = lower value 0.996 | locus YML124C, strain tub3, stronger effect = lower value 0.991 | locus YMR058W, strain fet3, stronger effect = lower value 0.999 | locus YMR078C, strain ctf18, stronger effect = lower value 0.989 | locus YMR125W, strain sto1, stronger effect = lower value 0.955 | locus YMR129W, stronger effect = lower value 1.02 | locus YMR205C, strain PFK2, stronger effect = lower value 1 | locus YMR223W, strain ubp8, stronger effect = lower value 0.998 | locus YMR231W, strain pep5, stronger effect = lower value 1 | locus YMR263W, strain SAP30, stronger effect = lower value 1.01 | locus YMR307W, strain GAS1, stronger effect = lower value 1.17 | locus YNL067W, strain RPL9B, stronger effect = lower value 1 | locus YNL071W, strain lat1, stronger effect = lower value 0.991 | locus YNL183C, strain NPR1, stronger effect = lower value 0.982 | locus YNL209W, strain ssb2, stronger effect = lower value 0.999 | locus YNL233W, strain BNI4, stronger effect = lower value 1.02 | locus YNL248C, strain rpa49, stronger effect = lower value 0.969 | locus YNL250W, strain rad50, stronger effect = lower value 0.989 | locus YNL271C, strain bni1, stronger effect = lower value 0.982 | locus YNL298W, strain CLA4, stronger effect = lower value 1.02 | locus YNL307C, strain MCK1, stronger effect = lower value 1 | locus YNL322C, strain KRE1 (second series), stronger effect = lower value 1.01 | locus YNL322C, strain KRE1, stronger effect = lower value 1.05 | locus YNR049C, strain mso1, stronger effect = lower value 0.996 | locus YNR052C, strain pop2, stronger effect = lower value 1 | locus YOL006C, strain TOP1, stronger effect = lower value 1.16 | locus YOL012C, strain htz1 1.33 | locus YOL147C, strain pex11, stronger effect = lower value 0.982 | locus YOR001W, strain rrp6, stronger effect = lower value 0.934 | locus YOR061W, strain CKA2, stronger effect = lower value 1.02 | locus YOR069W, strain VPS5, stronger effect = lower value 1.01 | locus YOR070C, strain gyp1, stronger effect = lower value 1.02 | locus YOR080W, strain dia2, stronger effect = lower value 1.01 | locus YOR083W, strain WHI5, stronger effect = lower value 1.04 | locus YOR106W, strain vam3, stronger effect = lower value 1.03 | locus YOR136W, strain idh2, stronger effect = lower value 1 | locus YOR144C, strain elg1, stronger effect = lower value 0.995 | locus YOR184W, strain ser1, stronger effect = lower value 1 | locus YOR231W, strain MKK1, stronger effect = lower value 1.06 | locus YOR265W, strain rbl2, stronger effect = lower value 1.01 | locus YOR270C, strain vph1, stronger effect = lower value 0.952 | locus YOR290C, strain snf2, stronger effect = lower value 1.06 | locus YOR316C, strain cot1, stronger effect = lower value 0.995 | locus YPL051W, strain arl3, stronger effect = lower value 1.03 | locus YPL055C, strain LGE1, stronger effect = lower value 1.01 | locus YPL078C, strain atp4, stronger effect = lower value 1.03 | locus YPL106C, strain sse1, stronger effect = lower value 1.04 | locus YPL240C, strain hsp82, stronger effect = lower value 0.992 | locus YPL256C, strain CLN2, stronger effect = lower value 1.04 | locus YPR119W, strain clb2, stronger effect = lower value 0.991 | locus YPR141C, strain kar3, stronger effect = lower value 0.985 | locus YPR163C, strain tif3, stronger effect = lower value 0.998 | locus YPR167C, strain met16, stronger effect = lower value 0.99 | strain wtn01, stronger effect = lower value 1
